# Measurements reported in PubChem BioAssay (NCATS).
# Records with an inconclusive call do not appear. Activity calls are given as the source filed them. Calls follow the shape of the dose curve; as a rule, active = well fitted curve in the direction sought with a large enough effect; inconclusive = small, poorly fitted or top-dose-only effect, or another doubt; inactive = no such curve, though single readings can be large; an effect the other way counts as inactive or inconclusive.
# Test: qHTS for Inhibitors of Plasmodium falciparum (GB4) proliferation (AID 504315); also: nearly all actives have a fitted effect of over 50% in size;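 as to activity change, negative = inhibition: 0% = DMSO vehicle and -100% = 0.29 µM artemisinin control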
# Conditions: P. falciparum GB4 in erythrocytes, SYBR Green DNA, 72 h; series mostly up to 6.7 µM; activity change, negative = inhibition: at the top concentration
# Procedure, shortened: (§1)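 Erythrocytes infected with P. falciparum line (0.3% parasitemia, 2.5% hematocrit final) incubated with compounds 72 h at 37 °C, 5% CO2; SYBR Green lysis buffer added, fluorescence read next day. Normalized to 0.29 uM artemisinin and DMSO.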
# Potency is read from the fitted curve at half-maximal effect.
SMILES,"activity change, negative = inhibition",Potency
Cc1cc2c(nc1C)CCCCN2C[C@H](C)ON=C[C@@H](C)[C@H](OCc1ccccc1)C(C)C,-2.95% (inactive),
O=c1oc2ccccc2c2c1[C@H]1O[C@](c3ccsc3)(Cc3ccccc31)O2,-15.1% (inactive),
COc1ccc([C@]23Cc4cc(OC)c(OC)cc4[C@H](O2)c2c(cc(C)oc2=O)O3)cc1,-7.48% (inactive),
CC1(OC(=O)C2CCCC2)C(=O)C=C2C=C(c3ccsc3)N(Cc3ccccc3)C=C2C1=O (stereo not drawn),,inactive
CC#C[C@H](C)[C@@H](OCOC)[C@H](C[C@H](C)Cc1cc(Br)cc(OCc2ccccc2)c1OC)OC,,1.51 µM (active)

# Test: qHTS for Inhibitors of Plasmodium falciparum (7G8) proliferation (AID 504316); also: nearly all actives have a fitted effect of over 65% in size;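 as to activity change, negative = inhibition: 0% = DMSO vehicle and -100% = 0.29 µM artemisinin full kill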
# Conditions: P. falciparum 7G8 in erythrocytes, SYBR Green DNA, 72 h; series mostly up to 6.7 µM; activity change, negative = inhibition: at the top concentration
# Procedure, shortened: as §1
SMILES,"activity change, negative = inhibition",Potency
COC(=O)CC1=CO[C@@H](O)[C@@H]2C(CO)=CC[C@@H]12,-0.935% (inactive),
COC(=O)CC=C1c2ccccc2[C@@H](OC)[C@@H]1C,,inactive
COC(=O)N[C@H](C(C(=O)OC)=C(C)NCc1ccccc1)c1ccco1,12.2% (inactive),
COC(=O)CCCC1=CC2=C(c3ccccc3)C(=O)C(C)(OC(=O)C3CCCC3)C(=O)C2=CN1c1ccc(OC)cc1 (stereo not drawn),-12.4% (inactive),
COC1=C[C@H](C(=O)N[C@H]2CCCC[C@H]2NC(C)=O)[C@H](C)[C@@H](c2ccccc2)CC1=O,-20% (inactive),
CCCCc1nc2c(c3c1C[C@H](C)OC3)CN(S(=O)(=O)c1ccccc1C(=O)OC)CC2,-11.2% (inactive),
CC(CCC(=O)OC[C@H]1O[C@H](C#Cc2ccccc2)C=C[C@H]1Oc1ccc(C)cc1)=NO[C@H](C)c1cn([C@@H]2COC[C@@H]2O)nn1,-18.2% (inactive),
CC(C)=CCN1C(=O)[C@@]2(CC(C)=C[C@@H](COCc3ccccc3)O2)c2ccccc21,,1.9 µM (active)
Cc1c(O)c(=O)ccn1Cc1ccccc1,-10.2% (inactive),
CCCNC(=O)OC[C@H]1O[C@H](CCON=C(C)CCC(=O)OC[C@H]2O[C@H](C#Cc3ccccc3)C=C[C@H]2Oc2ccc(C)cc2)C=C[C@H]1Oc1ccc(OC)cc1,-13.8% (inactive),
COC(=O)c1ccc(CN2C(=O)[C@]3(OCCC=C[C@@H]3C)c3cc(OC)ccc32)cc1,-17% (inactive),
Cc1cc2c(nc1C)CCCCN2C[C@H](C)ON=C[C@@H](C)[C@H](OCc1ccccc1)C(C)C,-9.79% (inactive),
CC1(OC(=O)C2CCCC2)C(=O)C=C2C=C(c3ccsc3)N(Cc3ccccc3)C=C2C1=O (stereo not drawn),-3.14% (inactive),
